According to PubChem BioAssay (NCATS):
Values joined by “and” are separate entries in the source; they are usually repeats but may differ in a detail not shown here. Equal values may be shown once. Records with an inconclusive call do not appear. Active and inactive are the calls of the source. Calls come from the whole dose curve; as a rule, active = well fitted activation curve with a large enough effect; inconclusive = small, poorly fitted or top-dose-only effect; inactive = flat fitted curve, though single readings scatter.

Experiment: qHTS assay for environmental chemicals that activate the Aryl hydrocarbon Receptor (AhR) signaling pathway (AID 651777); note: % of control where 0% means no effect; nearly all actives have a fitted effect of over 15% in size
Details: 1A2-DRE human hepatoma cells, luciferase, 24 h; activation: stronger effect = higher value
Text: National Center for Advancing Translational Sciences [NCATS]
NIH Chemical Genomics Center [NCGC]
U.S. Environmental Protection Agency [EPA]
National Institutes of Environmental Health Sciences [NIEHS]
National Toxicology Program [NTP]
The Aryl hydrocarbon Receptor (AhR) plays a critical role in the development of cancer or neoplasm and its formation is most likely due to genetic mutations and the influence of environment. Exposure to environmental pollutants such as polycyclic aromatic hydrocarbons (PAH), their halogenated derivatives and heterocyclic amines causes the induction of phase I and II enzymes. The transcriptional activation of CYP1A2 is directly regulated by AhR.
A cell based assay (1A2-DRE cells, developed by Puracyp, Inc., CA) was used to assess the activation of AhR. Human hepatoma cells were stably transfected with the dioxin response element (DRE) and CYP1A2 promoter fused to a luciferase gene. Increased luciferase activity can be used to identify the compounds that cause the induction of CYP1A2 and AhR activation.
1,200 cells in 5 uL/well were dispensed into white wall/solid bottom 1536-well plates using a Multidrop Combi (Thermo Scientific) dispenser. Following transfer of 23 nL compound or DMSO vehicle by a pin tool, the plates were incubated 24 hr at 37 C and 5% CO2. 5 ul One-Glo (Promega) was then added to each well and following 30 min incubation at room temperature, luciferase activity was quantified on a ViewLux CCD-based plate reader.

With CCCOC(=O)NCCCN(C)C as the molecule, how does the activation read?
Its activation is 2.96% (inactive).

For C=CC(=O)OCCOc1ccccc1, which activation is on record?
Its activation is -0.084% (inactive).

For COC(=O)c1ccc(C(=O)OC)cc1, which activation is on record?
The activation was 2.27% (inactive).

For CCCCCCCCCCCCCO, which activation is on record?
Its activation is 0.322% (inactive).

With CCCCOCCOCCO as the molecule, how does the activation read?
Its activation is 0.311% (inactive).

With O=C=NCCCCCCN=C=O as the molecule, how does the activation read?
The activation was -0.825% (inactive).

With CC(=O)CC(=O)Nc1ccccc1C as the molecule, how does the activation read?
The activation was 3.12% (inactive).

Which activation does the source give for C1CCC2(CCCCO2)OC1 here?
Its activation is 0.829% (inactive).

Which activation does the source give for CCCCCCCC1CCC(=O)O1 (stereo not given) here?
Its activation is 4.53% (inactive).

With CCCCCCCCCCCCc1ccccc1 as the molecule, how does the activation read?
The activation was 0.463% (inactive).

Which activation does the source give for CCCCCc1ccc(N)cc1 here?
Its activation is 1.05% (inactive).

Which activation does the source give for CCOC(=O)[C@H](C)Oc1ccc(Oc2nc3ccc(Cl)cc3o2)cc1 here?
The activation was 13.7% (inactive).

For CCCN(CCC)c1c([N+](=O)[O-])cc(C(F)(F)F)c(N)c1[N+](=O)[O-], which activation is on record?
The activation was 2.99% (inactive).

Which activation does the source give for Cc1c(Cl)cccc1Cl here?
The activation was -0.186% (inactive).

For NN(c1ccccc1)c1ccccc1, which activation is on record?
The activation was 3.15% (inactive).

For CCCC/C=C\CCCCCCCCO, which activation is on record?
Its activation is 0.183% (inactive).

With Cc1ccc(S(=O)(=O)N=C=O)cc1 as the molecule, how does the activation read?
Its activation is -0.31% (inactive).

For CC(C)(C)c1ccc(O)c(C(C)(C)C)c1, which activation is on record?
Its activation is 0.859% (inactive).

For C[Si](C)(C)N[Si](C)(C)C, which activation is on record?
Its activation is 1.22% (inactive).

For CCCCOCC(C)O (stereo not given), which activation is on record?
Its activation is 1.48% (inactive) and -0.559% (inactive).

With C=C(C)C(=O)OCCOCCOCCOC(=O)C(=C)C as the molecule, how does the activation read?
Its activation is -1.22% (inactive).

With O=C(Cl)c1cc(Cl)cc(Cl)c1 as the molecule, how does the activation read?
The activation was 2.73% (inactive).

With CCC(C)OC(=O)N1CCCCC1CCO (stereo not given) as the molecule, how does the activation read?
The activation was 1.16% (inactive).

With C[C@]12CC[C@@H]3c4ccc(O)cc4CC[C@H]3[C@@H]1CC[C@H]2O as the molecule, how does the activation read?
The activation was 0.328% (inactive).

With O=C(O)c1ccc(C(=O)O)c(C(=O)O)c1 as the molecule, how does the activation read?
Its activation is 0.771% (inactive).

For C=Cc1ccc(P(c2ccccc2)c2ccccc2)cc1, which activation is on record?
Its activation is 0.447% (inactive).

Which activation does the source give for CCCCCCC(O)CCCCCCCCCCC(=O)O (stereo not given) here?
The activation was -0.827% (inactive).

For N[C@@H]1[C@@H](O)[C@H](O)[C@@H](CO)O[C@H]1O, which activation is on record?
The activation was 2.2% (inactive).

For CCCCCCCCCCCC[N+](C)(C)C, which activation is on record?
The activation was 9.5% (inactive).

For CC(C)(N=C=O)c1cccc(C(C)(C)N=C=O)c1, which activation is on record?
The activation was 0.551% (inactive).

For CC1(C)C(=O)N(Br)C(=O)N1Br, which activation is on record?
The activation was 1.3% (inactive).

With CC(=O)c1c(C)c([N+](=O)[O-])c(C(C)(C)C)c([N+](=O)[O-])c1C as the molecule, how does the activation read?
The activation was 0.439% (inactive).

For FC(F)(F)c1ccc(Cl)c(Cl)c1, which activation is on record?
Its activation is 3.72% (inactive).

With O=C(Cl)c1cccc(C(=O)Cl)c1 as the molecule, how does the activation read?
The activation was -0.235% (inactive).

With C[Si](Cl)(Cl)[Si](C)(Cl)Cl as the molecule, how does the activation read?
Its activation is 0.351% (inactive).

For CCCCOCCOCCOC(=O)CCCCC(=O)OCCOCCOCCCC, which activation is on record?
Its activation is -0.636% (inactive).

With OCCOCCOCCOCCO as the molecule, how does the activation read?
Its activation is 2.06% (inactive).

With CC(=O)CC(=O)Nc1ccc(C)cc1C as the molecule, how does the activation read?
The activation was 0.555% (inactive).

With CCCCOCCOCCOCCO as the molecule, how does the activation read?
The activation was 1.2% (inactive).

Which activation does the source give for CSC(=O)c1cccc2nnsc12 here?
The activation was 0.806% (inactive).
